Data on ten compounds can be found in PubChem BioAssay (Tox21).

Records with an inconclusive call do not appear. Where a structure was tested more than once in an assay, its records may differ in their call. Active and inactive are the calls of the source. Unless noted, the call rests on the fitted dose curve; in most records, active means well fitted curve in the direction sought with a large enough effect in the repeat runs; inconclusive means weak or mixed curves; inactive means no such curve, though single readings can be large; an effect the other way counts as inactive or inconclusive.

A short description of experiment [1]: qHTS assay to identify small molecule agonists of the androgen receptor (AR) signaling pathway in the presence of an antagonist - cell viability counter screen (AID 1259379).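 Further: MDA-kb2 human breast cancer cells carrying an MMTV luciferase reporter; series mostly up to about 92 µM; nearly all actives have a fitted effect of over 25% in size.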 The method in brief: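 Cells: MDA-kb2 (MMTV-luc, AR and GR elements), 3,000/well, 5 hr settle. Added: nilutamide 3.0uM final, then compounds (15 conc.). Incubation: 16 hr, 37C, no CO2. Read-out: CellTiter-Fluor, 1 hr, fluorescence.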
For orientation: In qHTS, concentration-response curves come from the screen itself.

A short description of experiment [2]: qHTS assay to identify small molecule antagonists of the estrogen receptor beta (ER-beta) signaling pathway - cell viability counter screen (AID 1259382).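 Further: HEK293T cells carrying ER-beta-UAS-bla reporter stimulated with estradiol; series mostly up to about 92 µM; nearly all actives have a fitted effect of over 55% in size.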 An outline of the steps:
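Cells: ER-beta-UAS-bla HEK293T, 2,000/well, 2% CS-FBS, 6 hr settle. Cpd + E2 (1nM final), 16 hr, 37C/5% CO2. Bla FRET substrate 2 hr RT, then CellTiter-Glo 30 min RT, luminescence.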

For experiment [3], the target named is Estrogen receptor (Homo sapiens) (UniProt P03372). The experiment is described as follows: qHTS assay to identify small molecule agonists of the estrogen receptor alpha (ER-alpha) signaling pathway in the presence of an antagonist (AID 1259383; calls by dose curve; further: top concentration of the series differs between compounds; nearly all actives have a fitted effect of over 15% in size). An outline of the steps:
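VM7Luc4E2, endog. ER-alpha + 4×ERE-luc; charcoal-stripped FBS, phenol red-free, 5 d; 24hr plating; +10.0nM ICI-182,780 (final); cpds 15 conc, 22hr, 37C/5% CO2; ONE-Glo luminescence.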

Experiment [4] is described as follows: qHTS assay to identify small molecule agonists of the estrogen receptor alpha (ER-alpha) signaling pathway in the presence of an antagonist - cell viability counter screen (AID 1259386).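 Further: series mostly up to about 92 µM; cells exposed to compounds for 22 h at 37 °C before the viability read; nearly all actives have a fitted effect of over 30% in size.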 An outline of the steps:
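VM7Luc4E2, stripped-serum pre-culture 5 d; 24hr plating; +ICI-182,780 10.0nM final; cpds 15 conc, 22hr, 37C/5% CO2; CellTiter-Fluor added at 21hr, fluorescence 1hr later.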

Experiment [5] deals with Progesterone receptor (Homo sapiens) (UniProt P06401). The experiment is described as follows: qHTS assay to identify small molecule agonists of the progesterone receptor (PR) signaling pathway (AID 1346784; calls by dose curve; further: nearly all actives have a fitted effect of over 30% in size). The method in brief:
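Fluorescence from LiveBLAzer B/G FRET substrate cleavage (2 hr, RT) reported PR activation in PR-UAS-bla HEK 293T cells treated 16 hr at 37C/5% CO2 with compounds; medium contained 2% charcoal-stripped FBS.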

For experiment [6] the target is unchanged. The experiment in a line: qHTS assay to identify small molecule antagonists of the progesterone receptor (PR) signaling pathway (AID 1346795; active means well fitted inhibition curve with a large enough effect in the signal ratio in the repeat runs, not every such curve was filed as active; the % refers to the signal ratio). An outline of the steps:
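Fluorescence intensity measured 2 hr after adding beta-lactamase FRET substrate to PR-UAS-bla HEK293T cells that had been co-treated 16 hr with compound and 1 nM R5020 (final concentration) in 2% charcoal-stripped FBS.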

The nature of experiment [7]: qHTS assay to identify small molecule antagonists of the progesterone receptor (PR) signaling pathway - cell viability counter screen (AID 1346798). Further: series mostly up to about 92 µM; nearly all actives have a fitted effect of over 50% in size. An outline of the steps: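 CellTiter-Glo luminescence; PR-UAS-bla HEK293T, 3,000 cells/well; compound + R5020, 16 hr, 37C/5% CO2; 30 min RT before read.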
A short description of experiment [8]: qHTS assay to identify small molecule agonists of the progesterone receptor (PR) signaling pathway - cell viability counter screen (AID 1346799; calls by dose curve; further: nearly all actives have a fitted effect of over 45% in size; further: potency means the concentration at half of the fitted maximal effect). The method in brief: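 In parallel with the beta-lactamase readout, cytotoxicity toward PR-UAS-bla HEK293T cells was measured by CellTiter-Glo luminescence following 16 hr compound incubation in 2% charcoal-stripped FBS medium.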

The nature of experiment [9]: qHTS assay to identify small molecule antagonists of the TGF-beta/Smad signaling pathway - cell viability counter screen (AID 1346824). Further: nearly all actives have a fitted effect of over 50% in size. An outline of the steps:
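SBE-bla HEK 293T cells, incubated overnight, then compound plus 0.25 ng/mL TGF-beta1 (stock added) for 5 hr at 37 C. Viability was read in the same wells by CellTiter-Glo luminescence after 30 min at room temperature.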

Experiment [10] can be described thus: qHTS assay to identify small molecule agonists of the TGF-beta/Smad signaling pathway - cell viability counter screen (AID 1346829). Further: top concentration of the series differs between compounds; nearly all actives have a fitted effect of over 45% in size. The method in brief:
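HEK 293T SBE-bla line, 5 hr compound exposure at 37 C, multiplexed CellTiter-Glo viability read by luminescence.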

Experiment [11] is described as follows: qHTS assay to identify small molecule agonists of the TGF-beta/Smad signaling pathway (AID 1346859; active means well fitted activation curve with a large enough effect in the signal ratio in the repeat runs, not every such curve was filed as active; the % refers to the signal ratio; further: series mostly up to about 77 µM). The method in brief: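 After overnight seeding, SBE-bla HEK 293T cells are dosed with compounds in DMSO and kept 5 hr at 37 C, 5% CO2. LiveBLAzer-type FRET substrate is then applied for 2 hr at room temperature.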
Experiment [12] addresses Thyrotropin-releasing hormone receptor (Homo sapiens) (UniProt P34981). The experiment is described as follows: qHTS assay to identify small molecule agonists of the thyrotropin-releasing hormone receptor (TRHR) signaling pathway (AID 1346891; calls by dose curve;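 further: HEK293 cells expressing TRHR with calcium dye readout; series mostly up to about 58 µM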). An outline of the steps:
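Compounds were tested as agonists at 15 concentrations, in triplicate, on TRHR-Hek293 cells; calcium-sensitive dye fluorescence was recorded for 3 min following addition.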

Experiment [13] is described as follows: Human pregnane X receptor (PXR) small molecule agonists, qHTS cell viability counter screen (AID 1346977). Further: nearly all actives have a fitted effect of over 50% in size. Further: potency means the concentration at half of the fitted maximal effect. The method in brief: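 Viability counter screen: CellTiter-Fluor signal in PXR-Luc HepG2 cells, 24hr compound exposure, 37C, 5% CO2.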
Experiment [14] is described as follows: Caspase-3/7 induction in HepG2 cells by small molecules, qHTS assay (AID 1346978). Further: nearly all actives have a fitted effect of over 15% in size. An outline of the steps:
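Wild-type HepG2 cells, 2,000/well, settled 5 hr at 37 C and 5% CO2, then compound-treated for 17 hr; caspase-3/7 activity read by luminescent Caspase-Glo 3/7 after 30 min at room temperature.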

Experiment [15] can be described thus: Caspase-3/7 induction in CHO-K1 cells by small molecules, qHTS cell viability counter screen (AID 1346979). Further: nearly all actives have a fitted effect of over 35% in size. Further: potency means the concentration at half of the fitted maximal effect. An outline of the steps: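 Viability readout by fluorescence (CellTiter-Fluor) on wild-type CHO-K1 cells exposed for 16hr at 37C and 5% CO2 to compounds delivered in DMSO; reagent incubated 1hr before reading.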
Experiment [16] is described as follows: qHTS assay to identify small molecule agonists or antagonists of the thyroid stimulating hormone receptor (TSHR) signaling pathway - wild type cell line counter screen (AID 1259384; calls by dose curve). An outline of the steps: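 Wild-type Hek293 cells, 800/well, 18 h at 37C, then compound with Ro20-1724 for 30 min RT. cAMP by HTRF (cAMP-d2/anti-cAMP cryptate), 1 h RT, fluorescence read. 15 concentrations, triplicates.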

Experiment [17] has as its target Thyrotropin receptor (Homo sapiens) (UniProt P16473). The experiment in a line: qHTS assay to identify small molecule antagonists of the thyroid stimulating hormone receptor (TSHR) signaling pathway (AID 1259385; calls by dose curve; further: nearly all actives have a fitted effect of over 20% in size). The method in brief: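 TSHR-HEK293 cells (800/well) plated 18 h, then compounds with Ro20-1724 and TSH at 1.5 ng/mL final, 30 min at room temperature. cAMP quantified by HTRF (cAMP-d2/anti-cAMP-cryptate, 1 h); 15 concentrations in triplicate.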

The target of experiment [18] is Thyrotropin-releasing hormone receptor (Homo sapiens) (UniProt P34981). The experiment is described as follows: qHTS assay to identify small molecule antagonists of the thyrotropin-releasing hormone receptor (TRHR) signaling pathway (AID 1346877; active means well fitted inhibition curve with a large enough effect in the repeat runs, not every such curve was filed as active; further: series mostly up to about 51 µM). The method in brief: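 Intracellular calcium fluorescence, read kinetically every second over 3 min, reports TRH-evoked signalling in HEK293 cells carrying TRHR. Test compounds were added 5 min ahead of a 1 nM TRH challenge.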
Sequence of Thyrotropin-releasing hormone receptor (Homo sapiens) (P34981 whole entry, looked up): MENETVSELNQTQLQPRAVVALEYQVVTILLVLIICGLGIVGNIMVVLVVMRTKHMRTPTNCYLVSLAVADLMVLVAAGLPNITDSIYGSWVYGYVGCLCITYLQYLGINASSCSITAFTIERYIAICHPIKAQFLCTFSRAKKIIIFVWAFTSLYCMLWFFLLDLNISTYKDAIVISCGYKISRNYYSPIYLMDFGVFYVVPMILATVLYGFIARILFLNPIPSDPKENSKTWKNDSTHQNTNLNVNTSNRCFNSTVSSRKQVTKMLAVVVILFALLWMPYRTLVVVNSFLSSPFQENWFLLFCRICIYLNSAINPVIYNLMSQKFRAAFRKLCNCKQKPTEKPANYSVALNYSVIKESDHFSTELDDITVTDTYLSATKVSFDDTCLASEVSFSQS

Sequence of Estrogen receptor (Homo sapiens) (P03372 whole entry, looked up): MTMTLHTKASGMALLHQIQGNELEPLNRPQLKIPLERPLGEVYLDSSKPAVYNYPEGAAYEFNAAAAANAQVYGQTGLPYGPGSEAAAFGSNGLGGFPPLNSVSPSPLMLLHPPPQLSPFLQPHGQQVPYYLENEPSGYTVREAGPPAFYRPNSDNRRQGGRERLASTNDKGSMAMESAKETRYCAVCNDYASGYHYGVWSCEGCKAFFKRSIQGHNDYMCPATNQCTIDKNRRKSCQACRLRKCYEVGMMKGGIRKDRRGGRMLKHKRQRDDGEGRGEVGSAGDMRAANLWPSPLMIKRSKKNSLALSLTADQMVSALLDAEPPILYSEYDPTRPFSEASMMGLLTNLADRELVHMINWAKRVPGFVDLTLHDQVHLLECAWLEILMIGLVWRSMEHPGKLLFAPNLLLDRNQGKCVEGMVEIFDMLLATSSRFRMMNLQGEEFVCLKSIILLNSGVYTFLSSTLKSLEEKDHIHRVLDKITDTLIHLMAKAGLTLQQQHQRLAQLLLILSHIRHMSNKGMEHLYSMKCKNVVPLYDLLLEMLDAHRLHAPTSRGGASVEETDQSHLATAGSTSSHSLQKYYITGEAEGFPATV
Sequence of Progesterone receptor (Homo sapiens) (P06401 whole entry, looked up): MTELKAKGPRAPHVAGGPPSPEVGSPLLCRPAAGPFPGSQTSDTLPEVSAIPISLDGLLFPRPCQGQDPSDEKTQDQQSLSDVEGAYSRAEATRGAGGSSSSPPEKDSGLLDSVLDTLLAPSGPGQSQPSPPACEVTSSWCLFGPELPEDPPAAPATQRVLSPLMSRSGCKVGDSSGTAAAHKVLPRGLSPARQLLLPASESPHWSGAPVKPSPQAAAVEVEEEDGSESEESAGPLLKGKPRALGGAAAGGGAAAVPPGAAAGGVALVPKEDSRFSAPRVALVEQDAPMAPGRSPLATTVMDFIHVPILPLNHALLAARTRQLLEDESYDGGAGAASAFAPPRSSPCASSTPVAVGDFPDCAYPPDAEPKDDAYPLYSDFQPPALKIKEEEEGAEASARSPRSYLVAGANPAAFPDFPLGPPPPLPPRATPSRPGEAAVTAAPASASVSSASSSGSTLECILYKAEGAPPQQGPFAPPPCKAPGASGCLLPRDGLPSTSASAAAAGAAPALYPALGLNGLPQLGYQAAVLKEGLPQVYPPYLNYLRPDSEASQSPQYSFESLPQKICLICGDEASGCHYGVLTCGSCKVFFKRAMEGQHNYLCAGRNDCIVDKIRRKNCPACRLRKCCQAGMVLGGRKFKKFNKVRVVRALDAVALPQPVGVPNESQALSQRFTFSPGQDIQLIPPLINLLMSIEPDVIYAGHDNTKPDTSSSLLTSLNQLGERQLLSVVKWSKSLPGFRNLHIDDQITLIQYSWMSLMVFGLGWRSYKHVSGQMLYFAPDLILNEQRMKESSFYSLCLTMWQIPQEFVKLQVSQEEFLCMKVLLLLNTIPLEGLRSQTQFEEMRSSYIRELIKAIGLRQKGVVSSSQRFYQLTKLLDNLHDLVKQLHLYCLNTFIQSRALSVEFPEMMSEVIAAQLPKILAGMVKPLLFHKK
Sequence of Thyrotropin receptor (Homo sapiens) (P16473 whole entry, looked up): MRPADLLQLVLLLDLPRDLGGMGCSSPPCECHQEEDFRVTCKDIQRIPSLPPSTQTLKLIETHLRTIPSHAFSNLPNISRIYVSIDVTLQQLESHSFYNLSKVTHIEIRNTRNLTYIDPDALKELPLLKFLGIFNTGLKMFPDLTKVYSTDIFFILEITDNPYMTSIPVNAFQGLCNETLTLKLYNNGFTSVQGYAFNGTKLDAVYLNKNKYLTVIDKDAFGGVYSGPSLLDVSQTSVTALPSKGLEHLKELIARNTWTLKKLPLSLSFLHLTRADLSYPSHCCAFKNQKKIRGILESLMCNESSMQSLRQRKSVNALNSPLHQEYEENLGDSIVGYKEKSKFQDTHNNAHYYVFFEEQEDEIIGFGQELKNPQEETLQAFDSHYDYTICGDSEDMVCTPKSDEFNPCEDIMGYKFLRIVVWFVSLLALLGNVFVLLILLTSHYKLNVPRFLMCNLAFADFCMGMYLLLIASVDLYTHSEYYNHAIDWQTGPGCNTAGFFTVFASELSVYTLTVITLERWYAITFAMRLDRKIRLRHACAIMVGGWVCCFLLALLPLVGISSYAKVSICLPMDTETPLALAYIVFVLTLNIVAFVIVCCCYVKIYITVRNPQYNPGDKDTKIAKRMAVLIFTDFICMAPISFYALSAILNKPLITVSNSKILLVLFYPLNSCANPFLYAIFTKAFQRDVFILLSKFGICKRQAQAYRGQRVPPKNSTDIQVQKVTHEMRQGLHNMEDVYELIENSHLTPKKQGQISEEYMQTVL

On to `CCOP(OCC)OCC`, for which the outcome in experiment [1], in experiment [4], in experiment [5], in experiment [10] and in experiment [14] was inactive. Further, the Potency entry in experiment [2], in [3], in [6], in [7], in experiment [8] and in experiment [9] was “inactive” throughout. In addition, the Potency entry in experiment [11], in experiment [12], in [13] and in experiment [15] was “inactive” in each case.
Consider `NCCc1ccc(O)cc1`, for which the result in experiment [1], in experiment [16], in experiment [4], in experiment [5], in experiment [10] and in experiment [18] was inactive. The compound was classed as inactive in [14]. The Potency entry in experiment [2], in experiment [3], in [17], in experiment [6], in experiment [7] and in [9] was “inactive” throughout. Also, the Potency entry in experiment [11], in experiment [12], in experiment [13] and in [15] was “inactive” in each case. Also, the Potency in experiment [8] is 21.5 µM (active) and inactive.
For `Cc1ccc([N+](=O)[O-])cc1C`, the outcome in experiment [1], in experiment [16], in experiment [4], in experiment [5] and in [10] was inactive. Moreover, the Potency result in experiment [2], in experiment [3], in [17], in [6], in experiment [7] and in experiment [8] was “inactive” each time. Besides, the Potency result in experiment [9], in [11], in experiment [12], in experiment [13] and in experiment [15] was “inactive” each time.
`CC(Br)C(=O)O` (configuration not stated): the outcome in [1], in [16], in experiment [4], in experiment [5], in experiment [10] and in experiment [18] was inactive. In addition, in experiment [14], the outcome was inactive. The Potency entry in [2], in experiment [3], in experiment [17], in experiment [6], in experiment [7] and in experiment [8] was “inactive” in each case. In addition, the Potency entry in experiment [9], in experiment [11], in experiment [12], in [13] and in experiment [15] was “inactive” in each case.
As to `COC(=O)c1ccccc1N`, the outcome in [1], in experiment [16], in experiment [4], in [5], in experiment [10] and in [18] was inactive. The compound was called inactive in experiment [14]. Moreover, the Potency result in [2], in [17], in experiment [6], in experiment [7], in experiment [8] and in [9] was “inactive” throughout. The Potency result in experiment [11], in experiment [12], in experiment [13] and in [15] was “inactive” each time.
Regarding `c1ccc2c(c1)Oc1ccccc1O2`, the result in [1], in [16], in [4], in [5] and in [10] was inactive. Besides, the Potency entry in [2], in [17], in [6], in experiment [7], in [8] and in [9] was “inactive” each time. The Potency entry in experiment [11], in experiment [13] and in [15] was “inactive” in each case.
In the case of `Cn1cc(-c2ccccc2)c(=O)c(-c2cccc(C(F)(F)F)c2)c1`, the result in experiment [1], in experiment [16], in [5], in [10] and in [14] was inactive. Moreover, the Potency result in [2], in experiment [3], in [17], in experiment [6], in [7] and in experiment [8] was “inactive” each time. The Potency entry in experiment [9], in [11], in experiment [12] and in experiment [13] was “inactive” in each case.
Consider `Clc1ccccc1Cl`, for which the outcome in experiment [1], in experiment [16], in experiment [4], in experiment [5], in experiment [10] and in [18] was inactive. Further, in experiment [14], the result was inactive. Further, the Potency entry in experiment [2], in experiment [17], in [6], in experiment [7], in experiment [8] and in experiment [9] was “inactive” throughout. Further, the Potency entry in [11], in [12], in experiment [13] and in experiment [15] was “inactive” each time.
Regarding `CC(C)NC(=O)N1CC(=O)N(c2cc(Cl)cc(Cl)c2)C1=O`, the outcome in [1], in experiment [16], in experiment [4], in experiment [5] and in experiment [10] was inactive. Further, the Potency entry in experiment [2], in [3], in experiment [17], in experiment [7], in experiment [8] and in experiment [9] was “inactive” throughout. In addition, the Potency result in experiment [11] and in experiment [12] was “inactive” each time. The Potency in experiment [13] is 50.1 µM (active) and inactive; in experiment [15], 19.3 µM (active) and inactive.
On to `O=c1n(Cl)c(=O)n(Cl)c(=O)n1Cl`, for which the result in experiment [1], in [16], in experiment [4], in [5], in experiment [10] and in [14] was inactive. Also, the Potency result in [2], in experiment [3], in experiment [17], in experiment [6], in experiment [7] and in [8] was “inactive” each time. Also, the Potency entry in experiment [9], in experiment [11], in [12], in experiment [13] and in experiment [15] was “inactive” each time.
